Experimental data from PubChem BioAssay (NCATS).
Inconclusive results are not listed. Calls of active or inactive are those of the source. The call rests on the fitted dose curve; in most records, active means well fitted curve in the direction sought with a large enough effect; inconclusive means small, poorly fitted or top-dose-only effect, or another doubt; inactive means no such curve, though single readings can be large; an effect the other way counts as inactive or inconclusive.

Tests used:
[1] = tested on: Zika virus NS2B-NS3 protease (unlinked complex); assay: Primary screen GU Rhodamine qHTS for Zika virus inhibitors: Unlinked NS2B-NS3 protease assay (AID 1347159); further: on the % scale 0 is the no-effect control and ±100 the full control effect; nearly all actives have a fitted effect of over 60% in size
Summary of the method: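 Percent inhibition came from the 15-min rise in Rhodamine110 fluorescence (1.5 microM substrate, ~15% conversion), normalized to no-inhibitor and no-enzyme wells and Hill-fitted. Unlinked protease, 25 nM, pH 8.0 Tris buffer; compounds up to 114 microM, 15-min preincubation.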

[2] = tested on: Zika virus NS2B-NS3 protease (linked construct); assay: Primary screen NINDS Rhodamine qHTS for Zika virus inhibitors (AID 1347160); further: nearly all actives have a fitted effect of over 55% in size
Summary of the method: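 Rhodamine110-peptide cleavage (1.5 µM substrate) by 25 nM linked NS2B-NS3 enzyme at pH 8.0 (Tris, Tween 20), after 15 min RT preincubation with compounds; 15-min fluorescence change normalized to controls and Hill-fitted.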

[3] = biological target: Calcium and integrin-binding protein 1 (Homo sapiens) (UniProt Q99828); assay: Primary qHTS for Identification of Calcium Integrin Binding Protein 1 (CIB1) Competitor (AID 1508620);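 further: GST tagged CIB1 binding a fluorescein labelled alphaIIb integrin peptide tracer; top concentration of the series differs between compounds; on the % scale 0 is the no-effect control and ±100 the full control effect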
Summary of the method: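 CIB1-GST (1 uM final) and compound incubated 15 min at room temperature before adding FITC-alphaIIb peptide tracer (100 nM final). Competition for binding read by fluorescence polarization (ex 480, em 540) after another 15 min at room temperature.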

[4] = biological target: Glutathione peroxidase 1 (Homo sapiens) (UniProt P07203); assay: Primary qHTS Assay for Inhibitors of Recombinant Selenoprotein Glutathione Peroxidase 1 (GPX1) (AID 1845191); further: on the % scale 0 is the no-effect control and ±100 the full control effect; nearly all actives have a fitted effect of over 65% in size
Summary of the method: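 NADPH consumption tracked by fluorescence at 340/450 nm between t=0 and t=15 min, room temperature. Final mix: 10 nM GPX1, 100 nM glutathione reductase, 1 mM GSH, 0.5 mM NADPH, 0.5 mM cumene hydroperoxide, 0.01% BSA; 30 min compound–enzyme preincubation.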

[5] = biological target: Phospholipid hydroperoxide glutathione peroxidase GPX4 (Homo sapiens) (UniProt P36969); assay: Primary qHTS Assay for Inhibitors of Recombinant Selenoprotein Glutathione Peroxidase 4 (GPX4) (AID 1845192); further: on the % scale 0 is the no-effect control and ±100 the full control effect; nearly all actives have a fitted effect of over 65% in size
Summary of the method: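 NADPH consumption followed by fluorescence at 340/450 nm, t=0 and after 15 min at room temperature. Reaction started with cumene hydroperoxide (0.5 mM final) after 30 min compound–GPX4 preincubation; final 200 nM GPX4, 100 nM GR, 1 mM GSH, 0.5 mM NADPH.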

[6] = biological target: Luciferin 4-monooxygenase (Photinus pyralis) (UniProt P08659); assay: Primary firefly luciferase (FLuc) qHTS assay for identification of artifact compounds. (AID 1845220); settings: outcome: dose series up to 54.1 µM unless noted; further: nearly all actives have a fitted effect of over 60% in size
Summary of the method: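 Compounds sat 15 min at room temperature with 10 uM luciferin and 10 uM ATP (pH 7.6 Tris acetate). Firefly luciferase (10 nM final) was then added, and luminescence was read 5 min later. Data normalized to no-enzyme and DMSO controls were Hill-fitted.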

[7] = Primary fluorescence-based thiol-reactive (MSTI) qHTS assay for identification of artifact compounds. (AID 1845221);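 further: thiol-reactive compounds lower the probe fluorescence signal; nearly all actives have a fitted effect of over 65% in size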
Summary of the method: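 MSTI probe at 4 uM final in 2% DMSO/PBS pH 7.4; compounds, 1 h at room temperature in dark. Fluorescence Ex/Em 525/598 nm, normalised to Acetyl-MSTI and MSTI, fitted to 4-parameter Hill.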

[8] = tested on: Nanoluciferase (engineered Oplophorus gracilirostris luciferase); assay: Primary Nanoluciferase (NLuc) qHTS assay for identification of artifact compounds. (AID 1845222);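 further: 0% = DMSO and -100% = no enzyme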
Summary of the method: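 Luminescence from secreted NLuc (filtered, 1:55-diluted S16 cell medium) read 5 min after Nano-Glo substrate; compounds preincubated 15 min, RT. Hill fits of inhibition normalized to DMSO and no-enzyme.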

[9] = Primary redox qHTS assay for identification of artifact compounds. (AID 1845223);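 further: 0% = DMSO and 100% = reference compound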
Summary of the method: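 Redox-cycling detection via DTT (250 uM final) oxidation coupled to Amplex Red (25 uM)/HRP (250 mU/mL) in HBSS. 15 min preincubation plus 30 min after DTT, room temperature. Ex/Em 525/598 nm; 4-parameter Hill fit against DMSO and 10 uM DA3003.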

NIH3T3 = assay: Cytotoxic Profiling of Annotated Libraries Using Quantitative High-Throughput Screening (AID 1296008); settings: Five cell lines viability, CellTiter-Glo ATP luminescence, 48-72 h; max response: stronger effect = lower value; further: nearly all actives have a fitted effect of over 60% in size; on max response: on the % scale 0 is the no-effect control and ±100 the full control effect
Summary of the method: (§1)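 Cytotoxicity was measured as CellTiter-Glo ATP luminescence, read after 10 min at room temperature. Compound treatment of the cells lasted 48 or 72 hr at 37 degrees Celsius in a qHTS format.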

C33A = assay: Primary qHTS to identify gynecologic anti-cancer compounds using libraries of approved drugs and bioactive compounds (AID 1345084); settings: Gynecologic cancer cell panel viability, ATPlite luminescence, 48 h; series mostly up to 57.5 µM; further: on the % scale 0 is the no-effect control and ±100 the full control effect; nearly all actives have a fitted effect of over 55% in size
Summary of the method: (§2)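 Cells, 1,000 per well, plated 16 h, then exposed 48 h at 37 C to compounds. Viability by ATPlite luminescence after 15 min at room temperature.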

CASKI = assay: as above; settings: Gynecologic cancer cell panel viability, ATPlite luminescence, 48 h; series mostly up to 57.5 µM
Summary of the method: as §2

Es-2 = assay: as above; settings: Gynecologic cancer cell panel viability, ATPlite luminescence, 48 h; series mostly up to 57.5 µM
Summary of the method: as §2

Hek293T = assay: as above; settings: Gynecologic cancer cell panel viability, ATPlite luminescence, 48 h, control line for the selectivity index; series mostly up to 57.5 µM
Summary of the method: as §2

JEG-3 = assay: as above; settings: Gynecologic cancer cell panel viability, ATPlite luminescence, 48 h; series mostly up to 57.5 µM
Summary of the method: as §2

OV90 = assay: as above; settings: Gynecologic cancer cell panel viability, ATPlite luminescence, 48 h; series mostly up to 57.5 µM
Summary of the method: as §2

PA-1 = assay: as above; settings: Gynecologic cancer cell panel viability, ATPlite luminescence, 48 h; series mostly up to 57.5 µM
Summary of the method: as §2

Tov-21-G = assay: as above; settings: Gynecologic cancer cell panel viability, ATPlite luminescence, 48 h; series mostly up to 57.5 µM
Summary of the method: as §2

Tov112D = assay: as above; settings: Gynecologic cancer cell panel viability, ATPlite luminescence, 48 h; series mostly up to 57.5 µM
Summary of the method: as §2

HaCat = assay: Cytotoxic Profiling of Annotated Libraries Using Quantitative High-Throughput Screening (AID 1296008); settings: Five cell lines viability, CellTiter-Glo ATP luminescence, 48-72 h; max response: stronger effect = lower value; further: nearly all actives have a fitted effect of over 60% in size; on max response: on the % scale 0 is the no-effect control and ±100 the full control effect
Summary of the method: as §1

Sequence of Calcium and integrin-binding protein 1 (Homo sapiens) (Q99828 whole entry, looked up): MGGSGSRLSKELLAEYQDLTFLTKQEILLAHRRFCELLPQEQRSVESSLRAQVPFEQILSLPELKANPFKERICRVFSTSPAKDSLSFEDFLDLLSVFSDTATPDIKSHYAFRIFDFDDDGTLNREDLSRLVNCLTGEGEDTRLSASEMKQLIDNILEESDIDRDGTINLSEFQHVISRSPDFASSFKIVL
Sequence of Phospholipid hydroperoxide glutathione peroxidase GPX4 (Homo sapiens) (P36969 whole entry, looked up): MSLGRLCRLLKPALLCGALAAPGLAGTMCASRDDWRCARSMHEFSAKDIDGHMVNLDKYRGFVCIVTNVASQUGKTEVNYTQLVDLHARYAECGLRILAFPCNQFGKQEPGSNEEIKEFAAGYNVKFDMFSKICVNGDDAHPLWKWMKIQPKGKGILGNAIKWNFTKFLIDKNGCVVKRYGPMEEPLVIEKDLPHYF
Sequence of Glutathione peroxidase 1 (Homo sapiens) (P07203 whole entry, looked up): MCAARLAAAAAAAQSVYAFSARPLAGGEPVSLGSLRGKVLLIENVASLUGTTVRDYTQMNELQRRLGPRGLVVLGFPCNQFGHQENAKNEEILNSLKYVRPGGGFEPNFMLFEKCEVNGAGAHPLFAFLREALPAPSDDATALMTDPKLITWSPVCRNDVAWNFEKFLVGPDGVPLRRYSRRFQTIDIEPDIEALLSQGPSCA

CC(=O)NCCCOc1ccc(C(=O)N2CCC(N3C(=O)CCc4ccccc43)CC2)cc1
inactive: Potency [1] | Potency [2] | Potency [3] | Potency [4] | Potency [5] | outcome [6] | Potency [7] | Potency [8] | Potency [9] | max response (NIH3T3) -14% | Potency (C33A) | Potency (CASKI) | Potency (Es-2) | Potency (Hek293T) | Potency (JEG-3) | Potency (OV90) | Potency (PA-1) | Potency (Tov-21-G) | Potency (Tov112D)

COc1ccc(CCNCc2ccc(OC)c3ccccc23)cc1
inactive: Potency [1] | Potency [2] | Potency [3] | Potency [4] | Potency [5] | outcome [6] | Potency [7] | Potency [9] | max response (NIH3T3) -21.8% | Potency (C33A) | Potency (CASKI) | Potency (Es-2) | Potency (Hek293T) | Potency (OV90) | Potency (PA-1) | Potency (Tov-21-G) | Potency (Tov112D)

NC(=O)[C@@H](CC1CC1)[C@@H](CCC(F)(F)F)C(=O)N[C@H]1N=C(c2ccccc2)c2cccc(F)c2NC1=O
inactive: Potency [1] | Potency [2] | Potency [5] | outcome [6] | Potency [7] | Potency [8] | Potency [9] | max response (HaCat) -25% | max response (NIH3T3) -16.9% | Potency (C33A) | Potency (CASKI) | Potency (Es-2) | Potency (Hek293T) | Potency (JEG-3) | Potency (OV90) | Potency (PA-1) | Potency (Tov-21-G) | Potency (Tov112D)

C=C1C(=O)OC2/C=C(\COO)CC/C=C(\COC(C)=O)CC(OC(=O)C(C)CC)C12 (centres undefined)
inactive: Potency [1] | Potency [2] | Potency [3] | Potency [4] | outcome [6] | Potency [7] | Potency [8] | Potency [9] | outcome (HaCat) | Potency (C33A) | Potency (CASKI) | Potency (Es-2) | Potency (JEG-3) | Potency (PA-1) | Potency (Tov-21-G) | Potency (Tov112D)

O=C(NCCN1CCC2(CC1)C(=O)NCN2c1cccc(F)c1)c1ccc(F)c(F)c1
inactive: Potency [1] | Potency [2] | Potency [3] | Potency [4] | Potency [5] | outcome [6] | Potency [7] | Potency [8] | Potency [9] | max response (NIH3T3) -17.5% | Potency (C33A) | Potency (CASKI) | Potency (Es-2) | Potency (Hek293T) | Potency (JEG-3) | Potency (OV90) | Potency (PA-1) | Potency (Tov-21-G) | Potency (Tov112D)
